Screening data (PubChem)
PINK1 modulator = changes PINK1 expression. PINK1 immunofluorescence, high-content cytometry, 24 h. Potency, µM (titrated, usually from 76.6 µM), inactives show at the highest dose activation (PINK1 increase), actives largely listed as activators. actives 0.2% (n = 410,000); active = well fitted activation curve with a large enough effect; inconclusive = small, poorly fitted or top-dose-only effect; cell line not stated here; also: % of control where 0% means no effect; nearly all actives have a fitted effect of over 65% in size
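A stable cell line was treated with compounds at 5 concentrations for 24 hours, with CCCP as control. PINK1 levels and mitochondrial localization were measured by immunofluorescence with mitochondrial, cell and nuclear markers after fixation, read by laser-scanning cytometry.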
PTAP TSG101 blk = blocks PTAP/TSG101 interaction to inhibit HIV-1 budding; 340,000 tested, under 10 active; Potency, µM (top dose mostly 115 µM), without a hit: top-dose activity change, negative = inhibition, hits mostly inhibitors; Q99816; Fluorescence polarization, FITC-PTAP peptide / Tsg101 binding; active = well fitted inhibition curve with a large enough effect in the main read-out, with a control signal flat, not every such curve was filed as active; inconclusive = small, poorly fitted or top-dose-only effect, or effect the other way, or a change in a side signal; inactive = no such curve, though single readings can be large or run the other way; also: % of control where 0% means no effect
Target sequence (Q99816 whole entry, looked up): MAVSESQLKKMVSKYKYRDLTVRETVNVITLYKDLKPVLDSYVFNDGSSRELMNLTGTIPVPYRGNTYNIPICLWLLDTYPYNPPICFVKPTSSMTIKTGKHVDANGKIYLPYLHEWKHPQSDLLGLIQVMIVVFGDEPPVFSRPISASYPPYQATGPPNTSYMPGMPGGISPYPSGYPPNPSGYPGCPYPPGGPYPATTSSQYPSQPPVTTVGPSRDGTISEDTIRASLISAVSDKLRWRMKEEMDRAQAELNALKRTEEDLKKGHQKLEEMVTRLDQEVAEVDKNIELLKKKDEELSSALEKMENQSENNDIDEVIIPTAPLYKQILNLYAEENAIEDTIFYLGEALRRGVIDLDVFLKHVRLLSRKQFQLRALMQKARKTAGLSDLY
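Fluorescence anisotropy tracks displacement of a FITC-tagged PTAP peptide (50 nM) from the Tsg101 binding domain (10 uM), following a 20 min room-temperature incubation at pH 7.5.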
Apoferritin bind = candidate novel general anesthetic via apoferritin binding. actives 0.074% (n = 350,000). Potency, µM (series often up to 77.5 µM), for inactives: top-dose activity change, negative = displacement, hits mostly inhibitors. P02791. apoferritin/1-aminoanthracene competitive binding, fluorescence; also: % is scaled to controls: 0 for no effect and ±100 for the full control effect; nearly all actives have a fitted effect of over 20% in size
Target sequence (P02791 2-175 limits assumed): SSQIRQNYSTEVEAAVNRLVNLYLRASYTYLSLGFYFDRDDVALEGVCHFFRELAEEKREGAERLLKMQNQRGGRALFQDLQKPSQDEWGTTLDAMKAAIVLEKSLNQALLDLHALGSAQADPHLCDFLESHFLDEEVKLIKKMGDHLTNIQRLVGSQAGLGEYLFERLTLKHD
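Probe: 1-aminoanthracene (50% saturated, PBS). Protein: horse-spleen apoferritin, 10 uM. Incubation: 10 min, room temperature. Detection: 380 nm excitation, 535 nm emission. Analysis: normalized response, four-parameter Hill.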
HttQ103 aggreg = reduces HttQ103-GFP aggregates in PC12 cells; PC12 HttQ103-GFP aggregates, Acumen cytometry, 40 h; Potency, µM (doses to about 46.1 µM), for inactives: at the highest dose activity change, negative = inhibition, usual class: inhibitors; actives 1.1% (n = 220,000); AID 1688; also: % is scaled to controls: 0 for no effect and ±100 for the full control effect; nearly all actives have a fitted effect of over 60% in size
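Ecdysone-promoter PC12 model expressing HTT exon 1 Q103 fused to GFP, induced by tebufenozide at 100 nM final. Compounds titrated; aggregates sized 1–25 µm scored on a 488 nm laser cytometer.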
Epigenetic derep = epigenetic control regulation, reporter derepression | murine LDR cells, GFP reporter derepression, 30 h | Potency, µM (series often up to 53.9 µM), for inactives: at the top dose GFP activation, most hits filed as activators | actives 0.2% (n = 280,000) | AID 1865; also: % of control where 0% means no effect; nearly all actives have a fitted effect of over 60% in size
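Reporter derepression read as number of fluorescent GFP-positive objects, 20-120 um in size, counted by laser-scanning cytometer. Mouse LDR line with an epigenetically silenced CMV-GFP locus; compound incubation 30 h, 37 C.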
HTT cytoprotect = protects HTT-Q103 PC12 cells, measured by ATP | PC12 HTT-Q103 induced, cytoprotection, ATP luminescence, 40 h | Potency, µM (titrated, usually from 56.4 µM), without a hit: cytoprotection (ATP increase), most hits filed as activators | actives 0.14% (n = 230,000); also: % of control where 0% means no effect; nearly all actives have a fitted effect of over 45% in size
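PC12 cells stably carrying ecdysone-inducible Htt exon 1 (Q103)–GFP were induced with 100 nM tebufenozide (final) alongside library compounds in a dose series. Cytoprotection was scored as retained ATP by ATPlite luminescence.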
Starred values were filed as active, the others as inactive; ? = inconclusive; . = no result shown; ! = a repeat was not active; [ ] = another dose, or the depositor's remark. The entries come from a sample that favours hits as a whole. Unless noted, calls follow the shape of the dose curve; as a rule, active = well fitted curve in the direction sought with a large enough effect; inconclusive = small, poorly fitted or top-dose-only effect, or another doubt; inactive = no such curve, though single readings can be large; an effect the other way counts as inactive or inconclusive. Potency is read from the fitted curve at half-maximal effect.

SMILES	PINK1 modulator	PTAP TSG101 blk	Apoferritin bind	HttQ103 aggreg	Epigenetic derep	HTT cytoprotect
O=C1C2C3C=CC(C3)C2C(=O)N1/N=C/c1cc(Br)cc([N+](=O)[O-])c1O (centres undefined)	?	-26%	-3%	13µM*	0%	-4%[10 µM]
Cc1ccc2[nH]c(C)c(/C=C/c3cc[n+](C)cc3)c2c1	14µM*	?	-4%	.	.	.
O=C1CC(NC(=O)C(F)(F)F)c2cc3c(cc21)OCO3 (centres undefined)	6%	0%	3%	-3%	1%	-1%[10 µM]
Cc1cccc2cc(CN(CC3CCCO3)C(=O)C3CC3)c(N(C)C)nc12 (centres undefined)	1%	.	.	.	.	.
CCCCCCCCCCCCOC(=O)N1CCN(/[N+]([O-])=N/Oc2ccc([N+](=O)[O-])cc2[N+](C)=O)CC1	-1%	.	.	.	.	.
CCCC(=O)O[C@]1(C(=O)CCl)[C@H](C)C[C@@H]2[C@H]3CCC4=CC(=O)C=C[C@]4(C)[C@@]3(F)C(=O)C[C@@]21C	.	.	.	2%	.	-11%
CS(=O)(=O)c1ccc(-c2cccc3c2OC(CNC(=O)c2cc(C4CC4)[nH]n2)C3)cc1 (centres undefined)	-1%	.	.	.	.	.
CCCn1nc2cc(C(=O)NCC34CC5CC(CC(C5)C3)C4)ccc2c1OCC	9%	.	-16%	32µM*	-1%	-29%
CC(=O)Nc1ccc(NC(=O)c2ccc(N(C)S(=O)(=O)c3ccc(C)cc3)cc2)cc1	10%	-1%	-6%	.	.	.
CCCn1c(-c2nonc2N)nc2ccccc21	0%	0%	8%	13µM*	-1%	3%[10 µM]
COc1ccc(Cc2nnc(N/N=C/c3ccc(O)cc3)[nH]c2=O)cc1OC	0%	1%	-11%	1.1µM*	1%	-83%[10 µM]
COCC(=O)O[C@]1(CCN(C)CCCc2nc3ccccc3[nH]2)CCc2cc(F)ccc2[C@@H]1C(C)C	1%	-4%	-15%	7.9µM*!	0%	-99%
COc1cccc(/C=C/c2nccc3ccccc23)c1OC	3%	.	.	.	.	.
CCOC(=O)c1ccc(-c2ccc(/C=C(\C#N)C(=O)Nc3c(C)cccc3Cl)o2)cc1	0%	.	4%	.	11µM*	.
Cc1ncc2c(c1CNC(=O)c1ccc3c(c1)OCO3)CCN(C(=O)c1cc3ccccc3n1C)C2	1%	.	.	.	.	.
CCC/C=N/NC(=O)c1cc(Br)ccc1O	0%	-3%	9%	16µM*	-3%	23%[10 µM]
C=CCN1C(=O)/C(=C\C=C2\N(C)c3ccccc3C2(C)C)SC1=S	8%	?	-8%	-18%	5µM*	-8%[10 µM]
O=C(c1ccc(S(=O)(=O)Cc2cc(F)ccc2F)c([N+](=O)[O-])c1)N1CCCC1	-1%	-4%	-9%	16µM*	-1%	-81%
Cc1ccc2nc(NC(=O)C3CCN(S(=O)(=O)c4cccs4)CC3)sc2c1	0%[38.3 µM]	-1%	-11%	-24%	0%	3.5µM*
Oc1ccc(Nc2nc(NCC3CCCO3)c3ccccc3n2)cc1 (centres undefined)	1%	-8%	-14%	1%	0%	-17%[10 µM]
CC(C)(C)c1ccc(S(=O)(=O)/C=C\C#N)cc1	.	.	.	.	-3%	-91%
CCN(CC)c1ccc(-c2nn3c(-c4n[nH]c5c4CCC5)nnc3s2)cc1	-2%	-1%	312%	13µM*	5%	-94%
Nc1c(C(=O)Nc2ccccc2F)sc2nc(Cc3ccccc3)cc(C(F)(F)F)c12	?	?	-4%	-28%	13µM*	-49%
COc1cc(OC)c(OC)cc1CN1CCOc2ccc(CN3C[C@@H](C)O[C@@H](C)C3)cc2C1	-1%	.	.	.	.	.
FC(F)(F)Oc1ccc(NC(=S)Nc2ccc(OC(F)(F)F)cc2)cc1	16µM*	2%	0%	6%[9.22 µM]	-7%	8%[10 µM]
SMILES	PINK1 modulator	PTAP TSG101 blk	Apoferritin bind	HttQ103 aggreg	Epigenetic derep	HTT cytoprotect
c1ccc2c(c1)oc1c(Nc3ccc4c(c3)OCO4)ncnc12	3%	-3%	34%	-14%	0%	-29%
Cc1cccc(-n2nc3c([n+]2[O-])CCc2nonc2-3)c1C	-2%	-2%	8%	-1%	0%	.
COc1ccc(O)c(C(=O)CC(=O)c2ccc(F)cc2)c1	1%	-4%	-17%	?	0%	-57%[10 µM]
CC(=S)/C=C1\Sc2ccccc2N1C	4%[38.3 µM]	-10%	-18%	-19%	0%	-21%
O=C(c1cccnc1)C1CCCN(Cc2ccc3c(c2)CN(C(=O)c2ccc4[nH]ccc4c2)CCO3)C1 (centres undefined)	0%	.	.	.	.	.
O=[N+]([O-])c1ccc(C=CC=Cc2ccccc2)cc1	32µM*	.	.	.	.	.
Cc1ncc(Cc2ccccc2)c(C2CCN(S(=O)(=O)C[C@]34CC[C@H](CC3=O)C4(C)C)CC2)n1	0%	.	.	.	.	.
CC1(C)C(=O)OC(C(=O)c2ccccc2)C(C)(C)C1=O (centres undefined)	1%	-2%	8.9µM*	?	-2%	-13%
O=S(=O)(c1ccc(F)cc1)N1CCN(c2nc(-c3cccc(Br)c3)nc3ccccc23)CC1	3%	.	.	.	.	.
CCC(=O)NC(c1cccs1)c1cc([N+](=O)[O-])c2cccnc2c1OC (centres undefined)	0%	.	.	.	.	.
O=[N+]([O-])c1cc(S(=O)(=O)Nc2cccc(C(F)(F)F)c2)ccc1-n1nnc2ccccc21	22µM*	2%	?	11µM*	1%	-46%
CCn1nc(C)cc1C(=O)NCCN1Cc2ccccc2OC(c2ccccc2F)C1 (centres undefined)	2%	.	.	.	.	.
O=C(CCc1ccccc1)Nc1cc(Cl)ccc1O	-2%	-2%	5.6µM*	1%	-1%	-9%
Cc1ccc(-c2csc(=Nc3cccnc3)n2CCCn2ccnc2)cc1C	-3%	0%	-15%	3.5µM*	-1%	-9%[10 µM]
O=C(COc1ccccc1C(=O)Nc1ccccc1)Nc1ccc(-c2ccccc2)cc1	2%	.	.	.	.	.
O=C(O)c1ccc(CS(=O)c2cccc(C(F)(F)F)c2)o1 (centres undefined)	-1%[38.3 µM]	-6%	?	13µM*	-1%	-13%[0.074 µM]
O=C(C=Cc1ccccc1)c1ccc([N+](=O)[O-])cc1	2%	-4%	.	.	.	.
O=C1S/C(=C/c2ccc(N3CCOCC3)o2)C(=O)N1Cc1ccc(F)cc1	24%	?	-10%	13%	14µM*	-40%
COc1cc(=O)n2c(c1C(=O)N(C)Cc1nonc1C)CCN(Cc1cc(C)c(C)cc1C)CC2	1%	.	.	.	.	.
O=C(CCCCn1c(=O)c2ccccc2n(Cc2ccc(F)cc2)c1=O)NCc1ccco1	17%	1%	-5%	1µM*	0%	-80%[10 µM]
COc1cccc2c1C(=O)c1c(O)c3c(c(O)c1C2=O)C[C@@](O)(C(C)=O)C[C@@H]3O[C@H]1C[C@H](N)[C@H](O)[C@H](C)O1	0%	?	?	2.2µM*!	2%	-142%
